In PubChem BioAssay:
Active and inactive are the calls of the source.

Assays:
[1] = E. coli DRC41 culture turbidity changes, primary screen, E. coli filamentation inducer project, strain DRC41, OD650, 48 h (AID 1152);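 also: E. coli MC1000 strain DRC41 lacking acrAB efflux pump and sulA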; conditions: E. coli DRC41 (acrAB sulA), higher = more signal, called active from +8 up or from −8 down
[2] = small-molecule binders of probe aLefty1, primary screen, biochemical, small-molecule microarray, 635/667 nm fluorescence (AID 1153); conditions: higher = more signal;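 also: score merges spot fluorescence with signal-to-noise ratio from the scanned slide images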
[3] = PSAC antagonists in infected red cells, primary screen, cell-based, P. falciparum Indochina, OD700, 1 h (AID 1154); conditions: P. falciparum Indochina infected RBC osmotic lysis, higher = more signal, called active from +8 up or from −8 down
[4] = PSAC antagonists in infected red cells, primary screen, cell-based, P. falciparum Indochina, OD700, 2 h (AID 1155);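 also: lysis reports solute entry through the parasite surface anion channel PSAC; channel blockers reduce lysis of infected cells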; conditions: P. falciparum Indochina infected erythrocytes, osmotic lysis OD700; higher = more signal, called active from +8 up or from −8 down
[5] = osmotic lysis modulators in infected erythrocytes, primary screen, PSAC antagonist project, cell-based, P. falciparum Indochina, OD700, 3 h (AID 1156); conditions: higher = more signal, called active from +8 up or from −8 down
[6] = PSAC antagonists in infected red cells, primary screen, cell-based, P. falciparum Indochina, OD700, 18 h (AID 1157); conditions: P. falciparum Indochina infected erythrocytes, osmotic lysis OD700, 18 h; higher = more signal, called active from +8 up or from −8 down
[7] = modulators of S6 phosphorylation in cells, primary screen, cell-based, A549, cytoblot, luminescence, serum-stimulated (AID 1158); conditions: A549 phospho-S6 cytoblot, 5 h, higher = more signal;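 also: serum-stimulated A549 lung adenocarcinoma cells; signal is phosphorylated S6 detected by cytoblot immunostaining with HRP secondary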
[8] = target: NADPH oxidase 2 (Homo sapiens) (UniProt P04839); assay: NOX2-dependent H2O2 signal modulators, primary screen, NOX inhibitor project, cell-based, HEK293-NOX2, PMA-stimulated, Amplex Red fluorescence (AID 1159); conditions: 45 min, higher = more signal, called active from +8 up or from −8 down; also: test concentration not given here
[9] = target: NADPH oxidase 4 (Homo sapiens) (UniProt Q9NPH5); assay: NOX4-dependent H2O2 signal modulators, primary screen, NOX inhibitor project, cell-based, HEK293-NOX4, tetracycline-induced, Amplex Red fluorescence (AID 1160); conditions: 45 min, higher = more signal, called active from +8 up or from −8 down
[10] = target: NADPH oxidase 5 (Homo sapiens) (UniProt Q96PH1); assay: NOX5-dependent H2O2 signal modulators, primary screen, NOX inhibitor project, cell-based, HEK293-NOX5, Amplex Red fluorescence (AID 1161); conditions: HEK293-NOX5, ionomycin, 45 min, higher = more signal
Chain of NADPH oxidase 5 (Homo sapiens) (Q96PH1 whole entry, looked up): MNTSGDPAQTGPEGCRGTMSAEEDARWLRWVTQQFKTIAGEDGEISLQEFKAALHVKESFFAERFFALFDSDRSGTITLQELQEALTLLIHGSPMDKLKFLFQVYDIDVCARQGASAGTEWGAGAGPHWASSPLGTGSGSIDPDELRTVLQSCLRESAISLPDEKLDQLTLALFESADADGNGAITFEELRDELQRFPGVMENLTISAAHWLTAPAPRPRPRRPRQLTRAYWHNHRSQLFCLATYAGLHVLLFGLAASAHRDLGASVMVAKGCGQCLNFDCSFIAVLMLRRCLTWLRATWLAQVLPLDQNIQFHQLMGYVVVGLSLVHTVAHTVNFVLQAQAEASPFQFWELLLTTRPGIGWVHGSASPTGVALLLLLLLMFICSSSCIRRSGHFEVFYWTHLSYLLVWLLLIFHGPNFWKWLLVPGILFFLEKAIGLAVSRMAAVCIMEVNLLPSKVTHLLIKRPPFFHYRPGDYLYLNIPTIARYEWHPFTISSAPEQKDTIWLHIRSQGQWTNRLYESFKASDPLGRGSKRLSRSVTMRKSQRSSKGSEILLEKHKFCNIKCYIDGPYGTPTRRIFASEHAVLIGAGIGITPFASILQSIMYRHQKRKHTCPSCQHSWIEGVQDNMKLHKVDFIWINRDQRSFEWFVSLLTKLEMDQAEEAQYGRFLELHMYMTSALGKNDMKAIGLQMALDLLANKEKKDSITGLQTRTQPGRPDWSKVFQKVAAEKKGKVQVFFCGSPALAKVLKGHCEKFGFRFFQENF

Chain of NADPH oxidase 2 (Homo sapiens) (P04839 whole entry, looked up): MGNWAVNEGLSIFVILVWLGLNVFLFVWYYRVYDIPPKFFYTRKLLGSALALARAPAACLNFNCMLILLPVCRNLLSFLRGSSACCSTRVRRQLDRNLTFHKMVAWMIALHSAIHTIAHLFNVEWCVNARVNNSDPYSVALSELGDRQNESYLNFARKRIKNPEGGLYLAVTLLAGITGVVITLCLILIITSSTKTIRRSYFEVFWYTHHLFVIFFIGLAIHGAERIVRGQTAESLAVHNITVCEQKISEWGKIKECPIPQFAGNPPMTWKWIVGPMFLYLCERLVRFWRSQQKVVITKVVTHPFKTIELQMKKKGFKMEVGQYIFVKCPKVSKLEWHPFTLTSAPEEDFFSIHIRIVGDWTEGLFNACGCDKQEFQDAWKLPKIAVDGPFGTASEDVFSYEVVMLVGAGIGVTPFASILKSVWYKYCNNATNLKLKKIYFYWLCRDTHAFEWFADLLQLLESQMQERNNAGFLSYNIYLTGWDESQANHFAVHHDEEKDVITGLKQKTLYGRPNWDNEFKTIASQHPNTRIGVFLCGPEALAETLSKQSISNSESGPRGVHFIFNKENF
Chain of NADPH oxidase 4 (Homo sapiens) (Q9NPH5 whole entry, looked up): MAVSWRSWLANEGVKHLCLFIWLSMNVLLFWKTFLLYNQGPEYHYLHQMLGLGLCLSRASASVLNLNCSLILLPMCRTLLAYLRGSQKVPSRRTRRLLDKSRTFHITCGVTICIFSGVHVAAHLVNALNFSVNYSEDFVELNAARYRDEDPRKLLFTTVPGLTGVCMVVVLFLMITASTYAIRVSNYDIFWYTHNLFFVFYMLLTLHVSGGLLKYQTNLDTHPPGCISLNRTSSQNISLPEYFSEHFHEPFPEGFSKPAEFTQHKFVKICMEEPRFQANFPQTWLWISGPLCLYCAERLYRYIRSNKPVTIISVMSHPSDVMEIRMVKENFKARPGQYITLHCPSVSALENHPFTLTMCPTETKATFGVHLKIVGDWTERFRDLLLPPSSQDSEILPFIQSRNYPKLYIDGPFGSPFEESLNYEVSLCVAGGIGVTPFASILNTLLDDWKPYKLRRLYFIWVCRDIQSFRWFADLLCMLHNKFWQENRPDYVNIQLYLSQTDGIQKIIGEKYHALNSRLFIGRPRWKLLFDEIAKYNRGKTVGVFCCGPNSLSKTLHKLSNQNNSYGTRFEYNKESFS

Structure (SMILES) | z-score [1] | composite z-score [2] | z-score [3] | z-score [4] | z-score [5] | z-score [6] | z-score [7] | z-score [8] | z-score [9] | z-score [10]
CCN1C(=O)[C@H]2[C@H]3[C@H](O)[C@H](O)CC(=NOC[C@@H](C)[C@H](OCc4ccccc4)C(C)C)[C@@H]3CC[C@H]2C1=O | 0.618 (inactive) | -0.144 | 0.551 (inactive) | 0.106 (inactive) | 0.061 (inactive) | 0.0723 (inactive) | -0.357 | -0.136 (inactive) | 0.338 (inactive) | -0.287
CCCNC(=O)OC[C@H]1O[C@H](CCON=C2[C@H]3CCn4c(=O)n(-c5ccccc5)c(=O)n4[C@H]3[C@H](O)[C@@H]3O[C@H]23)C=C[C@@H]1Oc1ccc(OC)cc1 | 0.653 (inactive) | 0.198 | 1.69 (inactive) | -0.0218 (inactive) | 0.378 (inactive) | 0.268 (inactive) | -0.254 | -1.58 (inactive) | -0.373 (inactive) | -0.987
C[C@@H](c1ccccc1)N1C(=O)[C@H]2[C@H]3[C@H](O)[C@H](O)CC(=NOC[C@@H](O)COCc4ccco4)[C@@H]3CC[C@H]2C1=O | -0.224 (inactive) | -0.147 | 0.169 (inactive) | 0.32 (inactive) | -0.478 (inactive) | -0.138 (inactive) | 0.403 | 0.215 (inactive) | -1.51 (inactive) | -0.681
CC(CCN1CCc2nc(-c3ccccc3)c(-c3ccccc3)cc2C1)=NO[C@@H](C)c1cn([C@H](CO)Cc2ccccc2)nn1 | -1.44 (inactive) | -0.103 | -0.278 (inactive) | -1.89 (inactive) | 0.0934 (inactive) | -2.16 (inactive) | 1.52 | -7.26 (inactive) | -1.51 (inactive) | -4.19
CCCCC(=C=CC[C@H](O)c1ccccc1OCCO)C[C@H](O)COCc1ccccc1 | -0.16 (inactive) | -0.0544 | 12 (active) | 1.72 (inactive) | 0.725 (inactive) | 0.921 (inactive) | -0.424 | -1.02 (inactive) | -1.37 (inactive) | -2.05
COc1ccc(O[C@H]2C=C[C@@H](c3ccccc3)O[C@@H]2COC(=O)CCC(C)=NOC(C)CN2CCCCc3nc(C)c(C)cc32)cc1 (stereo not given in full) | 0.233 (inactive) | -0.584 | 21.7 (active) | 3.58 (inactive) | 1.68 (inactive) | 1.15 (inactive) | -0.0603 | -2.04 (inactive) | -0.369 (inactive) | -0.824
O=C1NC(=O)C2C1C=CC(C(O)Cc1ccccc1)N2Nc1ccccn1 (stereo not given) | 0.79 (inactive) | 0.165 | 0.541 (inactive) | -0.67 (inactive) | -0.255 (inactive) | -0.422 (inactive) | 0.91 | -1.58 (inactive) | -2.54 (inactive) | -1.8
O=C1[C@H]2[C@H]3[C@H](O)[C@H](O)CC(=NOCc4ccccc4)[C@H]3CC[C@H]2C(=O)N1c1cccc(Oc2ccccc2)c1 | 0.0144 (inactive) | -0.0193 | 6.64 (inactive) | 1.42 (inactive) | 0.969 (inactive) | 0.525 (inactive) | -0.219 | -1.86 (inactive) | -1.01 (inactive) | -3.91
CCCCc1nc2c(c3c1C[C@H](C)OC3)CN(CCC(C)C)CC2 | -0.192 (inactive) | -0.106 | 1.35 (inactive) | 0.977 (inactive) | 0.816 (inactive) | 0.589 (inactive) | 0.171 | 0.35 (inactive) | 0.315 (inactive) | 0.776
CCc1cc2c(nc1CC)CCN(CCC(C)=NOC[C@@H](O)COCc1ccco1)C2 | 0.538 (inactive) | 1.09 | 2.3 (inactive) | -0.0282 (inactive) | 0.0761 (inactive) | 0.147 (inactive) | -0.659 | -0.566 (inactive) | 0.162 (inactive) | 1.84
COc1cccc([C@H]2Oc3ccc(OC)cc3C(=NOC(C)CN3CCCc4nc(C)c(C)cc43)[C@@H]2O)c1 (stereo not given in full) | -0.304 (inactive) | 0.0809 | 2.47 (inactive) | 0.542 (inactive) | 0.714 (inactive) | 0.465 (inactive) | -0.912 | -1.12 (inactive) | -0.807 (inactive) | 1.57
CC1CC/C=C\[C@H]2OC34C=CCN(Cn5nnc6ccccc65)C(=O)[C@H]3N(CCO)C(=O)[C@@H]4C2C(=O)O1 (stereo not given in full) | 2.49 (inactive) | -0.155 | 2.87 (inactive) | 0.218 (inactive) | -1.23 (inactive) | -0.752 (inactive) | 1.03 | 1.44 (inactive) | 0.285 (inactive) | 2.67
CCOC(=O)C1=CCC(c2cc3ccccc3[nH]2)NC1 (stereo not given) | -0.92 (inactive) | 0.3 | 6.29 (inactive) | 1.16 (inactive) | 2.48 (inactive) | 0.829 (inactive) | 0.0315 | -0.246 (inactive) | 0.0972 (inactive) | 0.287
COC(=O)CC1OC1[C@H](C)[C@@H](OC)C(C)C (stereo not given in full) | 0.547 (inactive) | -0.0186 | 2.66 (inactive) | -0.0353 (inactive) | -0.324 (inactive) | -0.146 (inactive) | 0.0023 | -1.33 (inactive) | -1.67 (inactive) | -1.45
CO[C@H]1O[C@H](CO)[C@@H](OC(=O)Nc2ccc3c(c2)OCO3)[C@H](OC(=O)Nc2ccccc2-c2ccccc2)[C@@H]1OC(=O)Nc1ccccc1-c1ccccc1 | 0.181 (inactive) | 0.298 | 2.44 (inactive) | 1.7 (inactive) | 0.433 (inactive) | 1.14 (inactive) | -0.0879 | 2.75 (inactive) | -0.0563 (inactive) | -0.303
O=C1[C@H]2[C@H]3[C@H](O)[C@H](O)CC(=NOC[C@@H](O)COCc4ccco4)[C@H]3CC[C@H]2C(=O)N1C1CCCCC1 | -0.708 (inactive) | 0.0245 | 1.6 (inactive) | -1.23 (inactive) | 0.786 (inactive) | -2.32 (inactive) | 0.988 | -2.55 (inactive) | -0.583 (inactive) | -1.66
COc1ccc(OC[C@H]2Cc3c(-c4ccccc4)nc4c(c3CO2)CN(CCOc2ccccc2)CC4)cc1 | 0.481 (inactive) | -0.0141 | 15.4 (active) | 0.946 (inactive) | 0.661 (inactive) | -0.718 (inactive) | 1.76 | -0.0596 (inactive) | -1.68 (inactive) | -1.04
O=C1CCCC=C1C(O)CCOCc1ccccc1 (stereo not given) | -1.7 (inactive) | -0.342 | 0.427 (inactive) | -0.127 (inactive) | 0.452 (inactive) | -0.118 (inactive) | -0.235 | 1.18 (inactive) | 0.45 (inactive) | -0.00615
CC(CCN1CCCCc2nc(C)c(C)cc21)=NOC(C)CN1CCCCc2nc(C)c(C)cc21 (stereo not given) | -2.08 (inactive) | 0.235 | 1.38 (inactive) | 0.329 (inactive) | 0.964 (inactive) | 0.587 (inactive) | -0.839 | -1.47 (inactive) | -3.07 (inactive) | -1.31
COC(=O)C1=C(C)N(Cc2ccccc2)[C@]23O[C@](C(=O)OC)(C(=O)N2[C@@H]1c1ccccc1)[C@H]1CCOC(=O)[C@H]13 | -0.238 (inactive) | -0.0984 | 0.951 (inactive) | -0.0468 (inactive) | 1.3 (inactive) | 0.443 (inactive) | -0.537 | 0.902 (inactive) | 0.805 (inactive) | 1.06
CC(=O)OC[C@H]1O[C@@H](ON=C(C)CCN2CCc3nc(-c4ccccc4)c(-c4ccccc4)cc3C2)[C@H](OC(C)=O)[C@@H](OC(C)=O)[C@@H]1OC(C)=O | -1.59 (inactive) | 0.0355 | 1.12 (inactive) | 0.327 (inactive) | 0.993 (inactive) | 0.465 (inactive) | -0.225 | -1.13 (inactive) | 0.55 (inactive) | -3.13
CN(C)CCCNC(=O)[C@@H]1c2ccccc2C(=O)N(Cc2ccccc2)[C@H]1c1ccc(CO)cc1 | 0.346 (inactive) | -0.163 | 2.98 (inactive) | 0.604 (inactive) | 2.64 (inactive) | 0.33 (inactive) | -0.25 | -1.11 (inactive) | 1.02 (inactive) | -0.911
CC(=O)C[C@H](O)[C@@H](NC(=O)OC(C)(C)C)C(C)C | -0.593 (inactive) | -0.196 | 0.427 (inactive) | -0.649 (inactive) | 1.48 (inactive) | -1.64 (inactive) | 1.63 | 0.2 (inactive) | -0.658 (inactive) | -1.63
[N-]=[N+]=Nc1ccccc1C[C@@]1(C(N)=O)N=C(c2ccc(OCCCO)cc2)O[C@@H]1c1ccccc1 | -0.307 (inactive) | 0.506 | 27.3 (active) | 22.4 (active) | 2.73 (inactive) | 2.47 (inactive) | 1.4 | -2.2 (inactive) | 0.249 (inactive) | -1.75
CC(=O)OC[C@H]1O[C@H](CC=NOC[C@@H](C)[C@H](OCc2ccccc2)C(C)C)C=C[C@@H]1OC(C)=O | -0.0083 (inactive) | -0.101 | 1.25 (inactive) | 0.766 (inactive) | 0.712 (inactive) | 0.343 (inactive) | -0.0212 | -0.401 (inactive) | -0.344 (inactive) | -2.35
CCN1C(=O)[C@H]2[C@H]3[C@H](O)[C@H](O)CC(=NOCc4ccccc4)[C@H]3CC[C@H]2C1=O | -0.255 (inactive) | -0.276 | 1.78 (inactive) | 0.012 (inactive) | -0.824 (inactive) | 0.0113 (inactive) | 0.9 | -0.145 (inactive) | 0.32 (inactive) | -0.385
CCCC[C@H]1OB(O)C[C@H]2C1=C(C)C[C@H]1C(=O)N(C)C(=O)[C@H]12 | -0.908 (inactive) | -0.147 | 0.39 (inactive) | -0.123 (inactive) | -0.974 (inactive) | 0.0834 (inactive) | 0.292 | -0.76 (inactive) | 0.332 (inactive) | -0.235
